In PubChem BioAssay (EPA / NIEHS):
Where “and” joins values, the source holds several entries; their conditions need not be identical. Identical values can stand only once. Records with an inconclusive call do not appear. Calls of active or inactive are those of the source. The calls were made as follows, unless noted: active = hit-call score of the fitted dose curve at least 0.9, where 1 is the maximum; inactive = score below 0.9.

What was measured:
[1] = test system: SRY-box transcription factor 17 (SOX17) Protein Expression, Deisenroth Lab, SOX17 (gene 64321); assay: CCTE_Deisenroth_DEVTOX-GLR_legacy_Sox17: (Legacy) CCTE's DevTox GLR-Endo Assay Evaluation of SRY-box transcription factor 17 (SOX17) Protein Expression, Deisenroth Lab (AID 2284341); conditions: actives raise or lower the signal
How it was run: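 Endoderm-differentiation readout in RUES2-GLR human pluripotent cells at 48 h, concentrations spanning 1 nM - 200 uM. Sox17-positive cells divided by total cell count; gain or loss relative to DMSO solvent control, n=4 experimental replicates.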

[2] = test system: SRY-box transcription factor 2 (SOX2) Protein Expression, Deisenroth Lab, SOX2 (gene 6657); assay: CCTE_Deisenroth_DEVTOX-GLR_legacy_Sox2: (Legacy) CCTE's DevTox GLR-Endo Assay Evaluation of SRY-box transcription factor 2 (SOX2) Protein Expression, Deisenroth Lab (AID 2284346)
How it was run: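 Read-out: fraction of Sox2+ cells by high-content fluorescence imaging of fixed RUES2-GLR cells after 48 h differentiation with two 24 h-spaced exposures. Positivity cutoff 5x BMAD above endoderm control median; 0.2% DMSO median subtracted.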

[3] = Tanguay_ZF_120hpf_DP24: Oregon State University Tanguay Lab 24 Hour Post-fertilization zebrafish Assay for Delayed Development (AID 2284390)
How it was run: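 Scored at 24 hpf as a binary present/absent call of delayed development by brightfield, with dead embryos not assessed. Embryos (5D wild type, chorion removed with pronase at 4 hpf) dosed statically from 6 hpf at 28 C in 0.64% DMSO.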

[4] = Tanguay_ZF_120hpf_CRAN: Oregon State University Tanguay Lab 120 Hour Post-fertilization zebrafish Assay for Craniofacial Malformation (AID 2284397)
How it was run: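 Scoring of craniofacial malformation as a binary endpoint was done at 120 hpf by brightfield microscopy and was not done in dead embryos. Exposure was static, starting at 6 hpf, in dechorionated wild-type embryos held singly at 28C with 0.64% DMSO final.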

[5] = Tanguay_ZF_120hpf_AXIS: Oregon State University Tanguay Lab 120 Hour Post-fertilization zebrafish Assay for Axial Malformation (AID 2284398)
How it was run: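 Scoring was binary (present or absent) for body-axis defects, judged by brightfield imaging at 120 hpf in surviving larvae. Exposure was static at 28C from 6 hpf in chorion-free 5D wild-type embryos, with 0.64% DMSO vehicle.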

[6] = Tanguay_ZF_120hpf_MORT: Oregon State University Tanguay Lab 120 Hour Post-fertilization zebrafish Assay for Mortality (AID 2284399)
How it was run: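 Mortality, recorded present/absent via brightfield imaging at 24 and 120 hpf, in 5D zebrafish embryos exposed statically from 6 hpf after pronase chorion removal. Exposure at 28C, 0.64% DMSO vehicle, DMSO baseline.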

[7] = Tanguay_ZF_120hpf_EDEM: Oregon State University Tanguay Lab 120 Hour Post-fertilization zebrafish Assay for Edema Malformation (AID 2284400)
How it was run: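 Edema recorded as a binary endpoint under brightfield at 120 hpf, excluding embryos that died. Exposure was static, sealed, 28C, from 6 hpf in dechorionated wild-type larvae, final DMSO 0.64%, DMSO as baseline.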

[8] = Tanguay_ZF_120hpf_BRN: Oregon State University Tanguay Lab 120 Hour Post-fertilization zebrafish Assay for Brain Region Malformation (AID 2284402)
How it was run: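 Binary brightfield scoring of brain malformation at 120 hpf in 5D wild-type larvae, chorion removed with pronase at 4 hpf. Static exposure began at 6 hpf, 28C, sealed plates, DMSO 0.64% (vol/vol) as vehicle baseline.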

[9] = Tanguay_ZF_120hpf_ANY: Oregon State University Tanguay Lab 120 Hour Post-fertilization zebrafish Assay for Any Mortality and Malformation (AID 2284404)
How it was run: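 Dechorionated Tropical 5D wild-type embryos, one per well from 6 hpf, static exposure in sealed, dark plates at 28C until 120 hpf, 0.64% DMSO final. Brightfield scoring of mortality and malformations as binary presence/absence, pooling 13 morphology endpoints.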

[10] = CCTE_Padilla_ZF_Score.Spine: CCTE's 144 Hour Post-fertilization zebrafish Assay Score for Spine Malformation, Padilla Lab (AID 2284407)
How it was run: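 Spine malformation scored at 6 dpf by two independent blinded observers under stereomicroscope, after static sealed exposure from 6–8 hpf at 26C in Hanks' solution with rinse on 5 dpf. Positive-direction fit against DMSO control.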

[11] = CCTE_Padilla_ZF_Score.Position: CCTE's 144 Hour Post-fertilization zebrafish Assay Score for Position, Padilla Lab (AID 2284409)
How it was run: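 Wild-type zebrafish embryos (with chorions) exposed singly from 6–8 hpf in sealed wells of Hanks' solution at 26C, rinsed at 5 dpf. At 6 dpf, blinded assessors scored abnormal water-column position by brightfield stereomicroscopy, relative to DMSO.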

[12] = CCTE_Padilla_ZF_Score.General: CCTE's 144 Hour Post-fertilization zebrafish Assay Score for General Malformation, Padilla Lab (AID 2284411)
How it was run: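 Malformation, death and hatching were scored at 6 dpf by two blinded observers under a stereo microscope. Embryos were dosed singly from 6-8 hpf in sealed plates of 10% Hanks' at 26C and rinsed on 5 dpf; DMSO baseline.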

[13] = CCTE_Mundy_HCI_iCellGluta_NOG_NeuronCount: CCTE's Neurite Outgrowth Assay in iCellGluta cells for Neuron Count, Mundy Lab (AID 2284340; active = hit-call score of the fitted dose curve at least 0.9, where 1 is the maximum;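 also: cells fixed about 48 h after compound addition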)
How it was run: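 Neuron count read by automated high-content imaging of Hoechst 33342 and betaIII-tubulin/Alexa Fluor-488 labelling in human iPSC glutamatergic neurons. Activity fitted relative to DMSO.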

[14] = CCTE_Mundy_HCI_iCellGluta_NOG_NeuriteCount: CCTE's Neurite Outgrowth Assay in iCellGluta cells for Neurite Count, Mundy Lab (AID 2284342; active = hit-call score of the fitted dose curve at least 0.9, where 1 is the maximum;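 also: chemical exposure about 48 hours starting 2 hours after plating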)
[15] = VALA_TUBIPS_Agonist_CellCount: Viability Assessment in the VALA Sciences human iPS-derived Endothelial Tubule Formation (TUBIPS) Agonism Assay (AID 2284338; active = hit-call score of the fitted dose curve at least 0.9, where 1 is the maximum)
Description: VALA_TUBIPS_Agonist is a cell-based, multiplexed assay that uses human iPS-derived endothelial cells (iPSC). Measurements were taken 72 hours after chemical dosing in a 96-well plate.VALA_TUBIPS_Agonist_CellCount is the one of two assay components measured from the VALA_TUBIPS_Agonist assay. It is designed to make measurements of viability, a form of viability reporter, as detected with fluorescence intensity signals by HCS Fluorescent Imaging technology. Data from the assay component VALA_TUBIPS_Agonist_CellCount was analyzed at the endpoint, VALA_TUBIPS_Agonist_CellCount, in the positive analysis fitting direction relative to DMSO as the negative control and baseline of activity. Using a type of viability reporter, loss-of-signal activity can be used to understand viability. To generalize the intended target to other relatable targets, this assay endpoint is annotated to the cell cycle intended target family, where the subfamily is cell count.
[…]

SERPINA7 (gene 6906) = assay: CCTE_GLTED_hTBG: CCTE's human Thyroxine-binding Globulin (TBG) Inhibition Assay, Great Lakes Toxicology and Ecology Division (GLTED) Lab (AID 2284343; active = hit-call score of the fitted dose curve at least 0.9, where 1 is the maximum;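 also: active chemicals lower fluorescence versus DMSO baseline by displacing probe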)
How it was run: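 Fluorescence (ex 380/em 475) reports ANSA displaced from human TBG after a 2 h incubation with test chemical, without cells. Loss of signal indicates displacement, with DMSO serving as baseline.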

[16] = test system: SRY-box transcription factor 2 (SOX2) Protein Expression, Deisenroth Lab, SOX2 (gene 6657); assay: CCTE_Deisenroth_DEVTOX-GLR_Endo_SOX2: CCTE's DevTox GLR-Endo Assay Evaluation of SRY-box transcription factor 2 (SOX2) Protein Expression, Deisenroth Lab (AID 2284412; active = hit-call score of the fitted dose curve at least 0.9, where 1 is the maximum)
How it was run: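 Endpoint is percent SOX2-positive cells (SOX2+ count/total cells) minus 0.2% DMSO control, from high-content imaging of fixed, nuclear-stained RUES2-GLR cells. Dosing twice at 24 h intervals over 48 h differentiation, 1 nM–200 uM in 10 points.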

[17] = CCTE_Deisenroth_H295R-HTRF_384WELL_ESTRADIOL: CCTE's H295R-HTRF Assay Evaluation of Estradiol Concentration, Deisenroth Lab (AID 2284361); conditions: actives raise or lower the signal
How it was run: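 Estradiol secreted into medium by H295R adrenocortical cells, quantified by HTRF after 48 h dosing over a nine-point 0.001 - 100 uM final range; gain or loss versus DMSO. Parallel ATP-luminescence viability readout; n=5 experiments.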

[18] = CCTE_Deisenroth_H295R-HTRF_384WELL_TESTOSTERONE: CCTE's H295R-HTRF Assay Evaluation of Testosterone Concentration, Deisenroth Lab (AID 2284373); conditions: actives raise or lower the signal
How it was run: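 Testosterone secreted into medium was quantified by direct HTRF immunoassay after a 48 h treatment of H295R adrenocortical cells (nine concentrations, 0.001–100 uM final). Gain or loss fitted relative to DMSO; CellTiter-Glo viability read on same plates.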

[19] = CCTE_Deisenroth_H295R-HTRF_384WELL_CTOX: Cytotoxicity Assessment in CCTE's H295R-HTRF Assay, Deisenroth Lab (AID 2284380; active = hit-call score of the fitted dose curve at least 0.9, where 1 is the maximum)
How it was run: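 Luminescent ATP viability readout (CellTiter-Glo 2.0), multiplexed on plates used for hormone sampling, after 48 h chemical exposure. Human H295R cells; final concentrations 0.001–100 uM in nine steps, technical triplicates, five experiments; DMSO baseline.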

Measured: AC50

CCCC(CCC)C(=O)O
inactive: [1] | [2]

FC(F)C(F)(F)COCC1CO1 (stereo not given)
active: [12] 9.44 µM
inactive: [3] | [4] | [5] | [6] | [7] | [8] | [9] | [10] | [11]

c1ccc2cc3ccccc3cc2c1
inactive: [13] | [14]

C[C@]12C=CC(=O)C=C1CC[C@H]1[C@@H]3C[C@@H](O)[C@](O)(C(=O)CO)[C@@]3(C)C[C@H](O)[C@@]12F
active: [14] 23.7 µM

FC(F)(F)COC(OCC(F)(F)F)OCC(F)(F)F
inactive: [3] | [4] | [5] | [6] | [7] | [8] | [9] | [10] | [11] | [12]

OCCNCCO
inactive: [15]

CCCCCCCCCC
active: [15] 7.79 µM

Cn1cc[nH]c1=S
inactive: [15] | [13] | [14]

O=C(Cl)C(F)(F)C(F)(F)C(F)(F)C(=O)Cl
active: [6] 57.6 µM | [9] 57.6 µM
inactive: [13] | [14] | [3] | [4] | [5] | [7] | [8] | [10] | [11] | [12]

OC(O)(C(F)C(O)(O)C(F)(F)F)C(F)(F)F
active: [4] 42.2 µM | [7] 66.9 µM | [9] 40.5 µM | [11] 76.9 µM | [12] 32.4 µM
inactive: [13] | [14] | [3] | [5] | [6] | [8] | [10]

CCCCCCCCCCCCCCCCOS(=O)(=O)O
active: SERPINA7 (gene 6906) 2.91 µM

NC(=O)N1c2ccccc2C=Cc2ccccc21
inactive: [2]
active: [1] 100 µM | SERPINA7 (gene 6906) 30.5 µM | [16] 16.7 µM

C[Si](C)(C)C(F)(F)C(F)(F)C(F)(F)F
inactive: [3] | [4] | [5] | [6] | [7] | [8] | [9] | [10] | [11] | [12]

C=CCc1cc(S(=O)(=O)c2ccc(O)c(CC=C)c2)ccc1O
active: SERPINA7 (gene 6906) 1.47 µM

CC(C)C(=O)Nc1ccc([N+](=O)[O-])c(C(F)(F)F)c1
active: [19] 66.7 µM
inactive: SERPINA7 (gene 6906) | [17] | [18]

CCc1ccc(O)c(C(C)(C)C)c1
active: SERPINA7 (gene 6906) 35.3 µM

CCN(CC)C(=S)SSC(=S)N(CC)CC
inactive: [15]
active: SERPINA7 (gene 6906) 11.7 µM

S=P(N1CC1)(N1CC1)N1CC1
inactive: [12]

Nc1ccn([C@@H]2O[C@H](CO)[C@@H](O)[C@@H]2O)c(=O)n1
active: [13] 415 nM and 814 nM | [1] 0.554 µM | [14] 959 nM and 1.04 µM | [2] 0.937 µM | [16] 4.66 µM

FC(F)=C(F)C(F)(F)C(F)(F)C(F)(F)C(F)(F)C(F)(F)C(F)(F)F
inactive: [13] | [14] | [3] | [4] | [5] | [6] | [7] | [8] | [9] | [10] | [11] | [12]

OCCC(F)(F)C(F)(F)C(F)(F)C(F)(F)F
inactive: [3] | [4] | [5] | [6] | [7] | [8] | [9] | [10] | [11] | [12]

O=C(NO)C1(NS(=O)(=O)c2ccc(Oc3ccc(F)cc3)cc2)CCOCC1
inactive: SERPINA7 (gene 6906)

O=S(=O)(O)CCC(F)(F)C(F)(F)C(F)(F)C(F)(F)C(F)(F)C(F)(F)F
inactive: [3] | [4] | [5] | [6] | [7] | [8] | [9] | [10] | [11] | [12]

FC(F)(F)C(F)(F)C(F)(F)C(F)(F)C(F)(F)C(F)(F)I
inactive: [14] | [3] | [4] | [5] | [6] | [7] | [8] | [9] | [10] | [11] | [12]

NNC(=O)c1ccncc1
inactive: [1] | [2] | [16]

NCC(F)(F)C(F)(F)C(F)(F)C(F)(F)F
inactive: [3] | [4] | [5] | [6] | [7] | [8] | [9] | [10] | [11] | [12]
